Source: ChEMBL document CHEMBL2218924, “A broad activity screen in support of a chemogenomic map for kinase signalling research and drug discovery” (Biochem J, 2013)

Target: T1, Tyrosine-protein kinase ZAP-70 (Homo sapiens) (UniProt P43403)
T1 sequence (whole entry): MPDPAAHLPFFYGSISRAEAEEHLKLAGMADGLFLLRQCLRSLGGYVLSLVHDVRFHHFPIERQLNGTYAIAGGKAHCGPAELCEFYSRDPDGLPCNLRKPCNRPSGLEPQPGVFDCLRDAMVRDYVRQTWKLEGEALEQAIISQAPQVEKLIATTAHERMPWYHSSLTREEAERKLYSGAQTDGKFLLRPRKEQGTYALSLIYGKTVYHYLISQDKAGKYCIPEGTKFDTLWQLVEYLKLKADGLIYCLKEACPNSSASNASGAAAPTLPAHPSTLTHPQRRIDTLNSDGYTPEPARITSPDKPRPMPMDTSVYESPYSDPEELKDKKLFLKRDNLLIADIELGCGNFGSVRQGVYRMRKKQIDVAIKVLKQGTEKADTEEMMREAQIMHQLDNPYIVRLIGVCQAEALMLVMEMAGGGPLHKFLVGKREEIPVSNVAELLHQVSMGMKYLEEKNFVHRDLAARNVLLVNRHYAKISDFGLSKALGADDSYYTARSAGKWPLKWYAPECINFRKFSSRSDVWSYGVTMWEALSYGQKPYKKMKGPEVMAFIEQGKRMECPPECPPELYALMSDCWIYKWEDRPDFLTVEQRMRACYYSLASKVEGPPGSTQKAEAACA
Conditions: at 10 µM

| Structure (SMILES) | residual activity [%] |
| --- | --- |
| NC(=O)c1ccc(-c2nc(-c3ccc4c(c3)OCCO4)c(-c3ccccn3)[nH]2)cc1 | 86 |
| O=C(c1cc2cc(O)ccc2[nH]1)c1cc2cc(O)ccc2[nH]1 | 109 |
| COc1ccc(S(=O)(=O)N(CCO)c2ccccc2CN(C)C/C=C/c2ccc(Cl)cc2)cc1 | 97 |
| O=C1Nc2cc(Br)ccc2/C1=C1/Nc2ccccc2/C1=N\O | 95 |
| Nc1n[nH]c2nnc(-c3c(-c4ccccc4)nn4ccccc34)cc12 | 81 |
| O=C(CCCc1ccc(-c2ccccc2F)cc1)Nc1ccc(O)cc1 | 109 |
| CC(C)n1cnc2/c(=N/c3cccc(Cl)c3)nc(NCCO)[nH]c21 | 117 |
| N#Cc1cnc2cnc(NCc3cccnc3)cc2c1Nc1ccc(F)c(Cl)c1 | 38 |
| Cn1cnc2cc3c(Nc4cccc(Br)c4)ncnc3cc21 | 89 |
| O=C(O)c1ccc2c3c1cccc3c(=O)n1c3ccccc3nc21 | 111 |
| CC(C)(C)n1nc(Cc2cccc3ccccc23)c2c(N)ncnc21 | 110 |
| CC(=O)c1ccc(N2CCOCC2)cc1O | 86 |
| Cn1sc(=O)n(Cc2ccccc2)c1=O | 96 |
| CC(=O)O/N=C1\C(=C2\C(=O)Nc3cc(Br)ccc32)Nc2ccccc21 | 87 |
| O=C(Nc1cccc(Nc2cc(Nc3cccc(C(F)(F)F)c3)ncn2)c1)C1CC1 | 101 |
| CN(C)c1ccc(/C=C2\C(=O)Nc3ccccc32)cc1 | 115 |
| Oc1n[nH]c2nnc(-c3c(-c4ccccc4)nn4ccccc34)cc12 | 99 |
| O=C1NC(=O)c2c1c1c3ccccc3[nH]c1c1[nH]c3cc(Br)ccc3c21 | 90 |
